From PubChem BioAssay come the findings set out here.

The source made the active and inactive calls.

Assay [1] concerns Human papillomavirus type 1a protein E7 (residues 44-93). Nature of the assay: HPV1a E7 fragment binders on microarrays, primary screen, biochemical, small-molecule microarray, residues 44-93, 635 nm fluorescence (AID 1108).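 Further: E7 fragment applied at 1 µg/mL in TBST for 1 h at 4 C; score combines spot fluorescence with its signal to noise ratio.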 As to conditions: small-molecule microarray binding, fluorescence 635 nm; higher = more signal.
The nature of assay [2]: modulators of HCV replicon luciferase signal, primary screen, HCV replication inhibitor project, Huh7 cells, luciferase reporter (AID 1109).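 Further: huh7 hepatoma cells harbouring a luciferase neomycin HCV replicon reporter; luciferase luminescence as measure of HCV replicon replication; test concentration not given here.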 The note with it: 48 h, higher = more signal.
The target in assay [3] is Left-right determination factor 2 (Homo sapiens) (UniProt O00292). The experiment in a line: LEFTY2 binders on small-molecule microarrays, primary screen, biochemical, small-molecule microarray, 635 nm fluorescence scan (AID 1110). The note with it: LEFTY2 binding, higher = more signal.
Assay [4] has as its target Calmodulin-1 (Homo sapiens) (UniProt P0DP23). Nature of the assay: CALM1 binders on microarrays, EGTA buffer, profiling panel, biochemical, small-molecule microarray, Cy5-labelled CALM1 (AID 1111).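 Further: labelled calmodulin applied in Tris saline Tween buffer holding calcium plus EGTA and DTT.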 The note with it: Cy5-CALM1 binding fluorescence, higher = more signal.
Assay [5] shares this target. Nature of the assay: calcium-bound CALM1 binders on microarrays, profiling panel, artefact control for SMM control-protein annotation, biochemical, small-molecule microarray, Cy5-labelled CALM1, plus calcium (AID 1112).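 Further: score merges spot fluorescence with signal to noise from triplicate slides.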 The note with it: Cy5-CALM1 binding fluorescence, higher = more signal.
Assay [6] in a line: small-molecule microarray binders of probe aWnt5a, primary screen, biochemical, biotinylated probe, 635/667 nm fluorescence (AID 1113).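 Further: score merges 667 nm fluorescence intensity with signal-to-noise per printed feature.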 As to conditions: higher = more signal.
A short description of assay [7]: small-molecule microarray binders of probe aShh, primary screen, biochemical, biotinylated probe, 635/667 nm fluorescence (AID 1114).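 Further: probe is biotin-labelled aShh protein from a stem cell growth factor screen; measures binding of labelled protein to compounds printed on the slide; score merges feature fluorescence at 667 nm with signal-to-noise.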 The note with it: higher = more signal.
The nature of assay [8]: small-molecule microarray binders of probe aNog, primary screen, biochemical, biotinylated probe, 635/667 nm fluorescence (AID 1115).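 Further: probe is biotinylated aNog protein used at 0.15 µg/mL for 1 h at 4 C; z-score combines 667 nm fluorescence of each spot with its signal to noise.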 As to conditions: higher = more signal.
The target in assay [9] is Torsin-1A-interacting protein 1 (Homo sapiens) (UniProt Q5JTV8). The experiment in a line: LAP1 binders from COS7 cell lysate, primary screen, small-molecule microarray, 635/667 nm fluorescence (AID 1116). As to conditions: COS7-hLAP1 lysate binding, 635 nm fluorescence, higher = more signal.
The target of assay [10] is Alpha-bungarotoxin (Bungarus multicinctus) (UniProt P60615). Nature of the assay: alpha-bungarotoxin binders on microarray, profiling panel, artefact control for SMM control protein annotation, biochemical, small-molecule microarray, Alexa647 label, 635/667 nm fluorescence (AID 1117). The note with it: alpha-BTX-A647 binding fluorescence, higher = more signal.
For the next assay, the target named is Albumin (Bos taurus) (UniProt P02769). Nature of the assay: bovine serum albumin binders on microarray, profiling panel, artefact control for SMM control protein annotation, biochemical, small-molecule microarray, Alexa647 label, 635/667 nm fluorescence (AID 1118).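 Further: score merges 667 nm emission intensity and signal-to-noise per printed compound spot.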 The note with it: BSA-A647 binding, fluorescence 635 nm, higher = more signal.
Assay [11] in a line: small-molecule microarray binders of probe aXIP, primary screen, biochemical, NeuroSMM set, 635/667 nm fluorescence (AID 1119).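 Further: probe is the protein aXip251-270 applied at 1 µg/mL to compound-printed slides; binding of probe to printed compounds measured as 667 nm fluorescence plus signal to noise.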 The note with it: higher = more signal, called active from +8 up or from −8 down.
Assay [12] can be described thus: small-molecule binders of probe aNOTCH3, primary screen, biochemical, small-molecule microarray, 635/667 nm fluorescence (AID 1120).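 Further: probe is a biotin-tagged antibody raised against NOTCH3 rather than NOTCH3 protein; score merges spot fluorescence near 667 nm with spot signal to noise.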 As to conditions: higher = more signal.
A short description of assay [13]: small-molecule binders of probe aNOTCH2, primary screen, biochemical, small-molecule microarray, 635/667 nm fluorescence (AID 1121).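 Further: score merges feature fluorescence read at 667 nm with its signal to noise.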 As to conditions: higher = more signal.
The target of assay [14] is Carbonic anhydrase 2 (Homo sapiens) (UniProt P00918). Nature of the assay: CAII small-molecule binders, profiling panel, biochemical, small-molecule microarray, Alexa647-labelled CAII (AID 1122). The note with it: CAII-A647 binding fluorescence, higher = more signal.
A short description of assay [15]: COS7 lysate on small-molecule microarray, probe aHis, 635 nm (AID 1123).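 Further: z-score combines 667nm fluorescence intensity with signal-to-noise per printed compound spot.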 The note with it: COS7 cell lysate, fluorescence, higher = more signal.
Assay [16] in a line: compound binding in COS7 lysate, probe aLAP1, primary screen, cell lysate, small-molecule microarray (AID 1124).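 Further: lysate comes from COS7 cells expressing LAP1 and is applied at 0.3 µg/mL; score merges spot fluorescence near 667 nm with signal-to-noise over triplicate slides.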 The note with it: probe aLAP1, fluorescence, higher = more signal.
Another assay has as its system Sam68 (KHDRBS1). The experiment in a line: Sam68 small-molecule binders, primary screen, biochemical, small-molecule microarray, 635 nm fluorescence (AID 1125).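 Further: score merges 667 nm channel intensity with signal to noise over triplicate slides.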 The note with it: small-molecule microarray binding, higher = more signal.
The test system of assay [17] is Chordin-like protein 2 (CHRDL2). Nature of the assay: CHRDL2 small-molecule binders, primary screen, biochemical, small-molecule microarray, 635 nm fluorescence (AID 1126).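 Further: printed compound slides probed with Chrdl2 protein at 4 µg/mL for 1 h at 4 C; score merges 667 nm emission intensity with signal to noise over three replicate slides.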 As to conditions: small-molecule microarray binding, fluorescence 635 nm; higher = more signal.
Assay [18] deals with Concanavalin-A (Canavalia ensiformis) (UniProt P02866). Nature of the assay: ConA small-molecule binders, primary screen, artefact control for SMM control protein annotation, biochemical, small-molecule microarray, Alexa647 label, 635 nm (AID 1127).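 Further: z combines 667 nm emission intensity with signal-to-noise across three replicate slides.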 As to conditions: ConA-A647 binding fluorescence, higher = more signal.
Sequence of Concanavalin-A (Canavalia ensiformis) (P02866 whole entry, looked up): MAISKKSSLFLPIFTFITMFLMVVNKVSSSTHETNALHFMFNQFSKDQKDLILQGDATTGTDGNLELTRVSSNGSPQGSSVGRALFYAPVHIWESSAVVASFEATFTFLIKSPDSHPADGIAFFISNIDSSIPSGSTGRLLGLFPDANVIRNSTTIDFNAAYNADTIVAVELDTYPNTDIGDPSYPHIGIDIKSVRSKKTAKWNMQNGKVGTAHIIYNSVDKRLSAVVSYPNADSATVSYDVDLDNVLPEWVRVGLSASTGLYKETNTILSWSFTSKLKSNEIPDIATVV

Sequence of Alpha-bungarotoxin (Bungarus multicinctus) (P60615 whole entry, looked up): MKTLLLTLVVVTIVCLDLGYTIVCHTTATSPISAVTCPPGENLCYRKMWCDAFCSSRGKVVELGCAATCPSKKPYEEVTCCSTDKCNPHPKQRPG
Sequence of Left-right determination factor 2 (Homo sapiens) (O00292 whole entry, looked up): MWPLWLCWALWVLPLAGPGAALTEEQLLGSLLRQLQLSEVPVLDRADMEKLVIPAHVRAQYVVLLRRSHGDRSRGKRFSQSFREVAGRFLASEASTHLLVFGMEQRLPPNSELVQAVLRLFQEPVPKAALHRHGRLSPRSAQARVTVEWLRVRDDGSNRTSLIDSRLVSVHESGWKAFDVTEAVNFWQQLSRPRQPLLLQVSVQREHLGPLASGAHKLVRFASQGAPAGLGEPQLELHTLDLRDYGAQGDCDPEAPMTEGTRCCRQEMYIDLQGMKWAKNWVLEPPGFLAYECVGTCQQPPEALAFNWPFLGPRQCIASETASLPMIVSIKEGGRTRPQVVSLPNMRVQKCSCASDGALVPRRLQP
Sequence of Albumin (Bos taurus) (P02769 whole entry, looked up): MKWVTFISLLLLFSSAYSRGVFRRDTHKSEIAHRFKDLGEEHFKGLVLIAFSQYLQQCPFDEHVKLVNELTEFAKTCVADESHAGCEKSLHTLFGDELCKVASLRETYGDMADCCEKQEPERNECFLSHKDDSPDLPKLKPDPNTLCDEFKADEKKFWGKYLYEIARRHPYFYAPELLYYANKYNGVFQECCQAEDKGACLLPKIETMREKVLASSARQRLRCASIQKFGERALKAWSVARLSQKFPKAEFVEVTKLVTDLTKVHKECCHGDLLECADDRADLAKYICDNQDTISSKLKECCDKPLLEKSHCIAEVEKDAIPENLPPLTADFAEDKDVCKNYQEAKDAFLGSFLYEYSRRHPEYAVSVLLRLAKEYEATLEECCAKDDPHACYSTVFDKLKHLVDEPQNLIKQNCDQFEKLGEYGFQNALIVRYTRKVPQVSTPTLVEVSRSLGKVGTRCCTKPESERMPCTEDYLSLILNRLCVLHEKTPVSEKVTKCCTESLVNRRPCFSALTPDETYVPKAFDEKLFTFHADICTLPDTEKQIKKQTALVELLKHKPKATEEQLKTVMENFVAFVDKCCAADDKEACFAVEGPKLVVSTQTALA
Sequence of Torsin-1A-interacting protein 1 (Homo sapiens) (Q5JTV8 whole entry, looked up): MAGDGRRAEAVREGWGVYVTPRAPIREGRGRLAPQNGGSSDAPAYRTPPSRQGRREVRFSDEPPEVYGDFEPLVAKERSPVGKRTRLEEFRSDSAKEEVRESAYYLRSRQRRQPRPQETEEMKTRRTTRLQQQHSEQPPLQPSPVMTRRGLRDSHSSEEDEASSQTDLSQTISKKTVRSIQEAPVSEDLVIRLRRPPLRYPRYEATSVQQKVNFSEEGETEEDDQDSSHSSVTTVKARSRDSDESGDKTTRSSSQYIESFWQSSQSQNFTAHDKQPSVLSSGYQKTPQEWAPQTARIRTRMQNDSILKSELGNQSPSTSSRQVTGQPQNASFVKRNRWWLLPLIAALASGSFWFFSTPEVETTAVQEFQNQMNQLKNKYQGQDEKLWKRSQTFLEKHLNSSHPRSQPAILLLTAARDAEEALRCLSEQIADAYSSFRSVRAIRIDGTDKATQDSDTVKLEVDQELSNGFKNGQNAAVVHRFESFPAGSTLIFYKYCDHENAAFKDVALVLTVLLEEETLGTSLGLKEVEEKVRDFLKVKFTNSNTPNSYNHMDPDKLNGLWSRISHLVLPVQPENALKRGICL

For `CC(C)C(O)C1C=CC2C(=O)N(C)C(=O)C2N1N1CCCCC1` (stereo not given), the composite z-score was 0.471 in assay [1]; 0.223 in assay [3]; 0.372 in assay [4]; -0.387 in [5]; -0.0462 in assay [6]; 0.0723 in [7]. Besides, the composite z-score was determined as 0.693 in [8]; 0.815 in assay [9]; 0.502 in [10]; 0.867 with Albumin (Bos taurus); 0.143 in assay [12]; 0.0994 in assay [13]. Besides, the composite z-score in assay [14] came out at 0.773; in assay [15] it was 2.2; in assay [16] it was 0.111; in the assay with Sam68 (KHDRBS1) it was 0.832; in [17], 0.117; in assay [18], 0.657. This compound gave a z-score in assay [2] of 0.279. For the same compound, the composite Z-score in assay [11] was 0.875 (inactive).

In the case of `COc1ccc(C#Cc2ccc3c(c2)[C@]2(C(=O)N3)[C@H](C(=O)N3CCc4cc(OC)c(OC)cc4C3)[C@H]3C(=O)O[C@H](c4ccccc4)[C@H](c4ccccc4)N3[C@@H]2c2ccc(OCCO)cc2)cc1`, the composite z-score in assay [1] is 1.39; in assay [3] it was 0.483; in assay [4] it was 0.861; in assay [5] it was -0.0312; in assay [6] it was 0.027; in assay [7], 0.0469. Moreover, the composite z-score in assay [8] is -0.551; in assay [9], 0.692; in assay [10], 0.992; with Albumin (Bos taurus), -0.0155; in [12], 0.0762; in assay [13], -0.0859. Besides, the composite z-score in assay [14] is 0.136; in assay [15], 1.19; in assay [16], 0.351; with Sam68 (KHDRBS1), 1.24; in assay [17], 0.523; in assay [18], 1.07. Besides, the z-score in [2] was -0.864. The composite Z-score in assay [11] was 0.289 (inactive).

As to `COCCOC(=O)N1C(=O)[C@@]2(c3cc(C#CC4(O)CCCCCC4)ccc31)[C@H](c1ccc(O)cc1)N1[C@H](c3ccccc3)[C@H](c3ccccc3)OC(=O)[C@H]1[C@@H]2C(=O)N1CCc2cc(OC)c(OC)cc2C1`, the composite z-score is -0.213 in assay [1]; -1.24 in [3]; -0.548 in assay [4]; -0.179 in assay [5]; -0.145 in assay [6]; 0.0756 in [7]. In addition, the composite z-score was -0.321 in [8]; 0.282 in assay [9]; -0.678 in assay [10]; -0.189 with Albumin (Bos taurus); -0.239 in assay [12]; -0.197 in [13]. The composite z-score in [14] was 0.859; in assay [15] it was 0.288; in assay [16] it was 0.347; in the assay on Sam68 (KHDRBS1) it was 0.0544; in assay [17], -0.861; in [18], 0.3. In addition, the z-score in assay [2] was -0.302. Further, the composite Z-score in [11] is 0.131 (inactive).

Take `CCCCN1CC=CC23O[C@@H]4/C=C\CCCOC(=O)C4[C@H]2C(=O)N(C(C)CO)[C@@H]3C1=O` (stereo not given in full): the composite z-score was -0.779 in [1]; -0.697 in assay [3]; -0.573 in [4]; -0.101 in assay [5]; -0.172 in assay [6]; -0.17 in [7]. Further, the composite z-score in [8] is -0.186; in [9], -0.585; in assay [10], -0.0491; in the assay with Albumin (Bos taurus), 0.962; in [12], -0.222; in [13] it was -0.151. Besides, the composite z-score in [14] is 0.839; in assay [15] it was 0.296; in assay [16], 0.203; in the assay on Sam68 (KHDRBS1) it was -0.296; in assay [17] it was 0.112; in assay [18] it was -1.23. In [2], this compound returned a z-score of -0.112. Moreover, in assay [11], the composite Z-score is 0.727 (inactive).

Consider `C=CCC(OC(C)=O)[C@@H]1[C@@H](N(Cc2cc3ccccc3o2)C(=O)c2cccc3ccccc23)c2cc(OCCCO)ccc2N1C(=O)Cc1ccc2ccccc2c1` (stereo not given in full), for which the composite z-score is 0.0073 in [1]; -0.31 in assay [3]; 0.191 in assay [4]; 0.223 in assay [5]; -0.124 in [6]; 0.0711 in assay [7]. The composite z-score was -0.366 in [8]; -0.089 in assay [9]; 0.474 in assay [10]; 0.398 in the assay with Albumin (Bos taurus); 0.0496 in [12]; -0.0928 in [13]. Moreover, the composite z-score in [14] is 0.0704; in assay [15], 0.256; in assay [16] it was 0.0592; in the assay with Sam68 (KHDRBS1), -0.301; in [17], 0.16; in assay [18], 0.106. In assay [2], this compound registered a z-score of -0.751. For the same compound, in assay [11], the composite Z-score is 0.182 (inactive).

As to `CC(C)C(CO)N1C(=O)[C@@H]2[C@H]3C(=O)OCC=C[C@H]3OC23C=CCN(c2ccc4ccccc4c2)C(=O)[C@@H]13` (stereo not given in full), the composite z-score in [1] is -0.177; in assay [3], -0.425; in assay [4], -0.468; in assay [5] it was -0.367; in [6] it was -0.148; in assay [7], -0.283. In addition, the composite z-score in assay [8] is -0.463; in assay [9], -1.05; in assay [10] it was -0.256; with Albumin (Bos taurus), -0.524; in assay [12] it was -0.193; in assay [13] it was -0.155. The composite z-score in assay [14] is 0.561; in assay [15], -0.572; in assay [16], 0.42; with Sam68 (KHDRBS1), -0.878; in assay [17], -1.32; in [18], -0.362. The z-score in assay [2] was -0.453. The composite Z-score in assay [11] is 0.508 (inactive).

With `O[C@@H](Cc1ccccc1)[C@@H](/C=C/c1ccccc1)NCc1ccccc1Br`, the composite z-score in [1] is -1.16; in assay [3], -1.56; in [4], -0.793; in [5], -0.43; in [6], -0.109; in assay [7] it was -0.17. Further, the composite z-score was -0.445 in [8]; -0.962 in assay [9]; -0.869 in [10]; -0.786 with Albumin (Bos taurus); -0.358 in assay [12]; -0.192 in assay [13]. Further, the composite z-score in assay [14] was -0.53; in assay [15], 0.0935; in assay [16], -0.329; with Sam68 (KHDRBS1), -0.815; in [17], -0.77; in [18], -1.05. In [2], this compound displayed a z-score of -1.38. For the same compound, the composite Z-score in assay [11] was -0.577 (inactive).
